The source of these data is PubChem BioAssay.

Calls of active or inactive are those of the source.

Test [1] deals with Plasmodium falciparum Sir2 (PF13_0152, Sir2A). Put plainly: Plasmodium falciparum Sir2A binding compounds – biochemical, small-molecule microarray, 635 nm fluorescence, primary screen (AID 1098).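 Note: score merges spot fluorescence intensity with its signal-to-noise ratio.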 Conditions: fluorescence 635 nm, higher = more signal.
Test [2] can be described thus: probe aDKK1 binding to arrayed compounds – biochemical, biotinylated probe, 635/667 nm fluorescence, primary screen (AID 1099).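 Note: score merges 667nm spot fluorescence with signal to noise across triplicate slides; reference of the scale not given here.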 Conditions: small-molecule microarray, higher = more signal.
The nature of test [3]: probe aCHRDL2 binding to arrayed compounds – biochemical, biotinylated probe, 635/667 nm fluorescence, primary screen (AID 1100). Conditions: small-molecule microarray, higher = more signal.
Test [4] in a line: change in splice reporter luminescence, either direction, cell-based, HEK293, spliceosome inhibition project, primary screen (AID 1101).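 Note: HEK293 cells carrying a splicing-competent luciferase reporter gene; test concentration not given here.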 Conditions: HEK293 splicing luciferase reporter, 24 h, higher = more signal, called active from +8 up or from −8 down.
Test [5] concerns the target Fibroblast growth factor 10 (Homo sapiens) (UniProt O15520). Put plainly: compounds binding fibroblast growth factor 10 – biochemical, small-molecule microarray, 635 nm fluorescence, primary screen (AID 1102). Conditions: FGF10 binding, fluorescence 635 nm, higher = more signal.
Test [6] has as its system glycogen synthase kinase-3 (GSK3A per assay name; protocol says GSK3B). As to the kind of experiment: compounds binding glycogen synthase kinase-3 – biochemical, small-molecule microarray, 635 nm fluorescence, GSK3A, primary screen (AID 1103). Note: the record names both GSK3A and GSK3B. Conditions: fluorescence 635 nm, higher = more signal.
In test [7] the target is Epidermal growth factor receptor (Homo sapiens) (UniProt P00533). As to the kind of experiment: compounds binding epidermal growth factor receptor – biochemical, small-molecule microarray, 635 nm fluorescence, primary screen (AID 1104).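 Note: score merges 667 nm emission intensity with spot signal to noise over triplicate slides.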 Conditions: EGFR binding, higher = more signal.
Test [8] has as its target Follistatin-related protein 3 (Homo sapiens) (UniProt O95633). Put plainly: compounds binding follistatin-related protein 3 – biochemical, small-molecule microarray, 635 nm fluorescence, primary screen (AID 1105).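 Note: score merges emission near 667 nm and signal to noise per printed spot across three slides.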 Conditions: FSTL3 binding, higher = more signal.
Test [9] deals with Dickkopf-related protein 1 (Homo sapiens) (UniProt O94907). Put plainly: small molecules binding DKK1 protein – biochemical, small-molecule microarray, 635 nm fluorescence scan, primary screen (AID 1106).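 Note: score merges emission near 667 nm with signal to noise over three replicate slides.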 Conditions: higher = more signal.
For test [10], the system named is Inhibin beta A chain (activin A). Put plainly: small molecules binding activin A – biochemical, small-molecule microarray, 635 nm fluorescence scan, primary screen (AID 1107).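 Note: mouse activin A protein probed at 4.33 µg/mL on printed slides; score merges bound-protein fluorescence near 667 nm with spot signal-to-noise.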 Conditions: INHBA, higher = more signal.

Chain of Epidermal growth factor receptor (Homo sapiens) (P00533 whole entry, looked up): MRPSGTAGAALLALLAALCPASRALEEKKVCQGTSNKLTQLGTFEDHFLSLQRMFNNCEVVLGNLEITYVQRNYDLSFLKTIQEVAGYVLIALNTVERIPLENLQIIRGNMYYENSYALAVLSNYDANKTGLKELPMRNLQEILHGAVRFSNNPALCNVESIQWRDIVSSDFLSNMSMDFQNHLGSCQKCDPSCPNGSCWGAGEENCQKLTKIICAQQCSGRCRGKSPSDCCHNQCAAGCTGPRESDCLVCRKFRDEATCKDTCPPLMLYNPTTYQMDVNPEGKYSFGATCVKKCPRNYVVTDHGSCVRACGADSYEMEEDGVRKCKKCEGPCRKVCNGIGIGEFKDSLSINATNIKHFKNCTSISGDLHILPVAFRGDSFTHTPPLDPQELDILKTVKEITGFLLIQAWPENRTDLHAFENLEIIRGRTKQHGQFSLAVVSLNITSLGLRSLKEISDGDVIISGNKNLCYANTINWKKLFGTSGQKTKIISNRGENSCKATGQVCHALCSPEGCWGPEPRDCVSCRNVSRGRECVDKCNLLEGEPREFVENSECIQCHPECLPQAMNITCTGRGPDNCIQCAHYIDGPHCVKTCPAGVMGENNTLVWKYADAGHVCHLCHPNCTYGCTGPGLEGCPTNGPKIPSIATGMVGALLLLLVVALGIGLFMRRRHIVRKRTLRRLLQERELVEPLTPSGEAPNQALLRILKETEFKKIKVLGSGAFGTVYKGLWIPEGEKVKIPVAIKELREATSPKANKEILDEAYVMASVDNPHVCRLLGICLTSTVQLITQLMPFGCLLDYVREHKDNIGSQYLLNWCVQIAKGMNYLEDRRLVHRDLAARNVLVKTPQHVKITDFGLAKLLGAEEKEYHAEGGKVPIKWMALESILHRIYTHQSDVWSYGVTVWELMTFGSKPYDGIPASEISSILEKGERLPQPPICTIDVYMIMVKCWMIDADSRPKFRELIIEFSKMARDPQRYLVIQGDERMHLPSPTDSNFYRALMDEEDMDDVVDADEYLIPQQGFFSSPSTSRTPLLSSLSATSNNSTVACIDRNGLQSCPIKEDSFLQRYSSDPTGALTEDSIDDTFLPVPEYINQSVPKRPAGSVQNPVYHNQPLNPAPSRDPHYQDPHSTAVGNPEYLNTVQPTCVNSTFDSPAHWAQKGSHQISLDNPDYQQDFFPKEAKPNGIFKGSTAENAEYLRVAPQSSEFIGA
Chain of Follistatin-related protein 3 (Homo sapiens) (O95633 whole entry, looked up): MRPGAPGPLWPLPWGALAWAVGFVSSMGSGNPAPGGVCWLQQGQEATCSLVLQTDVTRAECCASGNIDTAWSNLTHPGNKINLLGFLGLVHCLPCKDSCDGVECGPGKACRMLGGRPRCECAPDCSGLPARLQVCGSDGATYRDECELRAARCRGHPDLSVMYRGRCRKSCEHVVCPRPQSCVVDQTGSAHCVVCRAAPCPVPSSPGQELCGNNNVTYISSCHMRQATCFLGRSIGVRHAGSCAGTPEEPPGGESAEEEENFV
Chain of Fibroblast growth factor 10 (Homo sapiens) (O15520 whole entry, looked up): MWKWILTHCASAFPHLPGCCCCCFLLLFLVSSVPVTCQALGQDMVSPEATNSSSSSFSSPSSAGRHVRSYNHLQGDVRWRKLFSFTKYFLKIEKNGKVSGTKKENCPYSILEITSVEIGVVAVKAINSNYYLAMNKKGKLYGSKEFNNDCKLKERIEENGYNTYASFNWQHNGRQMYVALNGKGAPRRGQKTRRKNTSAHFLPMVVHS
Chain of Dickkopf-related protein 1 (Homo sapiens) (O94907 whole entry, looked up): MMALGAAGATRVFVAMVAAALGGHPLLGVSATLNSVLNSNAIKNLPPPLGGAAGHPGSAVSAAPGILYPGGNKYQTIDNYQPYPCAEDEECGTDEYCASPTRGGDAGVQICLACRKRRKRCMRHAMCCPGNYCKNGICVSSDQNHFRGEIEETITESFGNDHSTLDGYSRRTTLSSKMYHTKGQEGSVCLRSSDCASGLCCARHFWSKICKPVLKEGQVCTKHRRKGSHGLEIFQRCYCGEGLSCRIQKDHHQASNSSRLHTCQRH

Consider `CN1C(=O)[C@@]2(CCS(=O)(=O)c3ccccc3)N=C(c3ccc(OCCCO)cc3)O[C@H]2c2ccccc21`, for which the composite z-score in test [1] came to 1.12; in [2], 0.0859; in [3] it was 0.861; in test [5] it was 0.939; in [6], 1.32; in [7], 0.364. Also, the figures for the composite z-score in [8], in test [9] and in test [10] were 1.05, 0.172 and 0.615, respectively. Also, the z-score in test [4] is -1.06 (inactive).

Consider `Cc1ccc(S[C@]2(C(=O)NC(C)C)CC(=O)N(Cc3ccccc3C(F)(F)F)[C@@H]2c2ccc(CO)cc2I)cc1`, for which the composite z-score in test [1] is 1.29; in [2], 0.386; in test [3], 1.09; in test [5], -1.41; in [6] it was -1.1; in test [7] it was -1.64. For the same compound, the composite z-score in test [8] was -1.29; in test [9], -1.7; in test [10], 0.889. In addition, the z-score in [4] is -1.42 (inactive).

For `CC(C)(C)N1CC=CC23O[C@@H]4C=CCOC(=O)[C@@H]4[C@H]2C(=O)N(CCCO)[C@@H]3C1=O` (stereo not given in full), the composite z-score is 1.43 in test [1]; -0.451 in [2]; 0.726 in test [3]; -1.3 in test [5]; -1.13 in [6]; -1.66 in test [7]. The figures for the composite z-score in test [8], in [9] and in [10] were -1.69, -1.26 and 0.301, respectively. The z-score in [4] was -1.28 (inactive).

As for `COCCCNC(=O)[C@@]1(Sc2ccc(C)cc2)CC(=O)N(C2Cc3ccccc3C2)[C@@H]1c1ccc(CO)cc1I`, the composite z-score in test [1] was 0.693; in test [2] it was 0.59; in [3], 0.947; in [5] it was -0.235; in [6], -1.1; in test [7] it was -0.689. The composite z-score in [8] is -1.58; in [9] it was -1.77; in test [10], 0.388. The z-score in [4] was -0.697 (inactive).

For `CCOc1cc(C(O)C2C=CC3C(=O)N(C)C(=O)C3N2N2CCCCC2)ccc1O` (stereo not given), the composite z-score in test [1] is 1.56; in test [2] it was 0.637; in test [3], 0.101; in [5] it was 0.264; in test [6], -0.37; in test [7] it was 0.287. The figures for the composite z-score in test [8], in test [9] and in test [10] were 0.276, 0.164 and 0.898, respectively. Also, the z-score in [4] was 0.377 (inactive).

On to `CCOC(=O)C[C@H]1[C@H](OC(=O)Cc2ccc3c(c2)OCO3)[C@@H](NC(=O)Cc2ccc(OC)cc2)c2cc(OCCCO)ccc2N1C(=O)c1ccccc1`, for which the composite z-score was 1.07 in test [1]; 0.423 in [2]; 0.383 in [3]; 0.647 in test [5]; 0.614 in [6]; 0.0042 in [7]. Further, the composite z-score in test [8] was 0.312; in test [9], 0.149; in test [10] it was 0.265. Moreover, the z-score in test [4] is -0.484 (inactive).

Take `CCC[C@@H]1C[C@@]1(CCC)[C@@H](NP(=O)(c1ccccc1)c1ccccc1)c1ccc(Cl)cc1`: the composite z-score is 0.219 in test [1]; 0.0536 in [2]; 0.292 in test [3]; -0.489 in [5]; -0.965 in [6]; -0.537 in test [7]. In addition, the composite z-score is -0.366 in test [8], 0.102 in test [9] and 1.18 in test [10]. The z-score in [4] was -2.26 (inactive).

Regarding `COC(=O)[C@@]1(Cc2ccc(F)cc2)[C@H]2c3cc(C(=O)N4CCCC4)n(CCc4c[nH]c5ccc(OC)cc45)c3C[C@H]2CN1C(=O)c1ccccc1`, the composite z-score stood at 1.03 in test [1]; 1.6 in test [2]; 1.01 in [3]; 1.53 in test [5]; 1.18 in [6]; 0.763 in test [7]. Moreover, the composite z-score in [8] came out at 0.735; in test [9], 0.0605; in test [10] it was 1.06. Besides, the z-score in test [4] was -3.28 (inactive).

In the case of `C=CC[C@]1(C(=O)N(C)C)N=C(c2ccc(OCCCO)cc2)O[C@H]1c1ccccc1N=[N+]=[N-]`, the composite z-score in test [1] was 0.265; in test [2], 0.776; in test [3], 1.14; in test [5], 0.762; in [6], 0.346; in test [7] it was -0.257. Moreover, the figures for the composite z-score in [8], in test [9] and in test [10] were 0.859, -0.367 and 0.889, respectively. In addition, in [4], the z-score is -0.288 (inactive).

Consider `CC1CC/C=C\[C@H]2OC34C=CCN(CCN5CCOCC5)C(=O)[C@H]3N(CCO)C(=O)[C@@H]4C2C(=O)O1` (stereo not given in full), for which the composite z-score in [1] is -0.778; in [2], -0.31; in [3] it was 0.293; in test [5], -0.992; in [6], -0.831; in test [7], -0.707. The values for the composite z-score in test [8], in test [9] and in [10] were -0.781, -0.137 and 0.761, respectively. Further, in [4], the z-score is -0.81 (inactive).

Regarding `COc1cc2c(cc1O)C(C)N(Cc1cc3c(cc1Br)OCO3)CC2` (stereo not given), the composite z-score is 1 in test [1]; 0.623 in [2]; 0.749 in [3]; -0.0175 in test [5]; -1.11 in test [6]; -0.277 in [7]. Also, the values for the composite z-score in test [8], in test [9] and in [10] were -0.475, -0.165 and 0.561, respectively. Also, the z-score in test [4] was -0.363 (inactive).

`CCOC(=CC(=O)OC)CC(O)c1cccc(Cl)c1` (stereo not given): the composite z-score in [1] is 0.971; in test [2] it was -0.132; in test [3], 0.445; in test [5], -0.617; in test [6], 0.982; in test [7], -0.779. For the same compound, the values for the composite z-score in [8], in test [9] and in test [10] were -0.151, -1.3 and -0.297, respectively. Also, the z-score in [4] was -1.02 (inactive).

`CN(C)CCCN1C(=O)[C@@]2(c3ccc([N+](=O)[O-])cc3)CC(=O)N(CC34CC5CC(CC(C5)C3)C4)[C@@H]2c2ccc(CO)cc21`: the composite z-score in [1] was 1.68; in test [2], 1.83; in test [3] it was 0.543; in [5], -0.173; in test [6] it was 0.443; in test [7] it was -0.708. Also, the composite z-score in [8] was -0.116; in test [9] it was -0.482; in [10] it was 0.144. The z-score in test [4] was 0.626 (inactive).

In the case of `O=C1O[C@H](c2ccccc2)[C@H](c2ccccc2)N2[C@H]1[C@@H](C(=O)O)[C@]1(C(=O)Nc3ccccc31)[C@H]2c1ccc(O)cc1`, the composite z-score in [1] was 0.663; in test [2] it was -0.391; in [3], 0.253; in test [5], 0.619; in [6], -0.219; in test [7], -0.552. Besides, the composite z-score in [8] was -0.532; in test [9] it was -0.836; in test [10], -1.37. Besides, in [4], the z-score is -0.531 (inactive).

`C[C@H]1C2=C3C(CC[C@H]4C(OCc5ccc(F)cc5C(F)(F)F)OC[C@](C)([C@@H]34)N(C(=O)OC(C)(C)C)C2)C2COC(=O)OCC21` (stereo not given in full): the composite z-score in test [1] is 0.0559; in test [2] it was 0.457; in test [3] it was 1.28; in test [5], 0.0151; in test [6], 0.987; in test [7], 0.0472. Also, the results for the composite z-score in test [8], in test [9] and in test [10] were 0.768, -0.648 and 0.572, respectively. For the same compound, in test [4], the z-score is -0.848 (inactive).

As to `NC(=O)NCC#Cc1ccc2c(c1)[C@]1(C(=O)N2)[C@H](C(=O)O)[C@H]2C(=O)O[C@H](c3ccccc3)[C@H](c3ccccc3)N2[C@@H]1c1ccccc1OCCO`, the composite z-score in test [1] amounted to 1.37; in [2], 0.689; in test [3] it was 0.677; in test [5], 0.991; in [6], 0.558; in test [7] it was 0.363. In addition, the results for the composite z-score in test [8], in test [9] and in [10] were 1.01, 0.351 and 1.4, respectively. Further, the z-score in test [4] is -1.14 (inactive).
